SARS PLP yeast = inhibitors of SARS-CoV papain-like protease in yeast. S. cerevisiae expressing SARS-CoV PLpro, growth rescue. Potency, µM (doses to about 32.9 µM), for inactives: at the highest dose activity, positive = growth rescue, actives largely listed as activators. hit rate 0.19% among 330,000; calls by dose curve; also: potency is read from the fitted curve at half-maximal effect; 0% is about no effect; nearly all actives have a fitted effect of over 55% in size
Cycloheximide cs = counter-screen for Shiga toxin inhibitors: cycloheximide protein synthesis inhibition; cell reporter, cycloheximide protein synthesis inhibition counterscreen; max response, %; hit rate 12% among 300,000; in the data active = max response mostly above about 13%, no sharp cut-off; inactive = mostly below about 14%; also: read at 38.3 µM for the half of the compounds with a filed dose; 0% is about no effect
Pf growth 48h = P. falciparum growth inhibition at 48 hours (one generation); P. falciparum luciferase growth in erythrocytes, 48 h; Potency, µM (series often up to 28.7 µM), for the others: at the top dose activity change, negative = inhibition, usual class: inhibitors; hit rate 5.9% among 310,000; also: potency is read from the fitted curve at half-maximal effect; % is scaled to controls: 0 for no effect and ±100 for the full control effect
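A one-generation exposure of luciferase-tagged malaria parasites in RPMI 1640/Albumax erythrocyte culture, 37 C and 5% CO2. Inhibition is inferred from decreased luminescence after adding detection reagent.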
Shiga toxin inh = blocks Shiga toxin action in Vero cells. Vero cells, Shiga toxin protein synthesis inhibition reporter. inhibition, % at 38.7 µM. hit rate 9.2% among 290,000. AID 2315; in the data active = inhibition mostly above about 28%, no sharp cut-off; inactive = mostly below about 43%; also: 0% is about no effect
NS1 function inh = blocks influenza NS1 protein function; AID 2326; Potency, µM (titrated, usually from 46.1 µM), without a hit: at the top dose activity, positive = more growth; hit rate 0.4% among 270,000; calls by dose curve; also: potency is read from the fitted curve at half-maximal effect; actives are rising curves; nearly all actives have a fitted effect of over 50% in size
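In this qHTS, NS1 from influenza A is expressed in budding yeast, where it slows growth. Cells are switched from glucose to 2% galactose medium (pH 6.0, -URA), treated with compound, and growth recovery is read at OD600.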
Pf growth 96h = P. falciparum growth inhibition at 96 hours | Potency, µM (highest dose often 28.7 µM), without a hit: at the top dose activity change, negative = inhibition, actives largely listed as inhibitors | hit rate 6.9% among 320,000 | P. falciparum luciferase reporter growth, 96 h; also: potency is read from the fitted curve at half-maximal effect; % is scaled to controls: 0 for no effect and ±100 for the full control effect
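P. falciparum expressing integrated firefly luciferase, in erythrocytes at 2% hematocrit, 0.05% parasitemia, incubated with compounds 96 h at 37 C, 5% CO2. Growth inhibition read as loss of luminescence; two-generation exposure targets delayed-death apicoplast inhibitors.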
* marks the source's active call; other numbers are inactive results; ? = inconclusive; · = no result shown; [ ] = remark or other dose. In the library only some 21% were active in any assay of this set; here they are far more common. Unless noted, calls follow the shape of the dose curve; as a rule, active = well fitted inhibition curve with a large enough effect; inconclusive = small, poorly fitted or top-dose-only effect, or another doubt; inactive = no such curve, though single readings can be large or run the other way.

SMILES	SARS PLP yeast	Cycloheximide cs	Pf growth 48h	Shiga toxin inh	NS1 function inh	Pf growth 96h
CC(=O)c1cnc2c(-c3ccccc3)c(C(F)(F)F)nn2c1C	3.0%	-3.1	?	-14.0	3.3%	25.5%
CN(Cc1ccc(F)cc1)C(=O)CNC(=O)C1CCCCC1	-2.5%	3.5	18.5%	-25.8	-0.2%	8.9%
CCN(CC)c1ccc(N=Cc2ccc(N(CC)CC)cc2O)cc1	-2.0%	12.0	1.17µM*	28.7	-1.5%	·
CCn1c(=O)cc(OCC(=O)Nc2ccc(C)cn2)c2ccccc21	-5.5%	-4.2	0.3%	-7.7	-6.6%	·
O=[N+]([O-])c1ccc(C[n+]2c(-c3ccccc3)cc(-c3ccccc3)cc2-c2ccccc2)cc1	0.7%	·	1.17µM*	·	·	0.928µM*
COc1ccccc1NC(=O)c1ccc(NC(=O)c2nc3nccc(C)n3n2)cc1	4.8%	·	?	·	·	?
COc1ccc(-c2noc(-c3ccc4c(c3)OCO4)n2)cc1	4.6%	14.1*	27.4%	17.6	2.2%	?
O=C(Nc1nnc(SCc2ccccc2)s1)c1cccs1	-6.0%	11.2	60.3%	21.9	-6.0%	2.0%
O=C(Oc1cccc(C(=S)N2CCOCC2)c1)c1cc([N+](=O)[O-])cc([N+](=O)[O-])c1	0.2%	-2.0	24.9%	-1.3	4.4%	4.8%
CN(Cc1ccccc1)C(=O)c1cc2cc(F)ccc2[nH]1	-1.1%	65.0*	?	74.5*	-0.6%	?
CCOC(=O)C1=C(C)N=c2s/c(=C\c3ccc(C(=O)O)cc3)c(=O)n2C1c1ccc(F)cc1 (stereo unspecified)	-2.5%	-2.0	?	-8.0	-1.8%	?
CCOC(=O)Cc1c(C)nc2c(-c3ccccc3)cnn2c1C	-0.1%	36.0*	5.5%	46.6	-15.4%	25.1%
Cc1ccc(S(=O)(=O)/N=C2\C(=O)c3ccccc3C([O-])=C2n2cc[n+](CCC(C)C)c2)cc1	-2.1%	2.2	13.1µM*	-1.6	6.2%	3.29µM*
COc1cccc(CNC(=O)c2cc(S(=O)(=O)N3CCCC3)cn2C)c1	0.2%	-1.5	13.1µM*	-5.9	3.2%	11.7µM*
Cc1ccc(C)c(CNS(=O)(=O)c2c(C)[nH]c(C)c2C(=O)N2CCCCC2)c1	12.2%	-10.7	-20.4%	-9.6	-9.3%	4.1%
O=C(O)c1cc(-c2ccccc2)n[nH]1	17.8%	-2.1	13.4%	4.3	8.9%	18.5%
COCCn1c(-c2ccccc2)nc2oc3cc(OC)ccc3c(=O)c2c1=O	4.3%	-3.3	?	-9.5	-41.0%	?
Cc1ccc(-c2nn(-c3ccccc3)cc2C(=O)NCCCN2CCOCC2)cc1	2.2%	16.2*	-4.0%	36.4	4.3%	-4.0%
CN1CC(C(=O)c2ccc(F)cc2)C(c2ccc(F)cc2)C1 (stereo unspecified)	0.6%	-5.0	·	-7.1	-1.6%	-4.6%
O=C(NCCS(=O)(=O)N1CCN(c2cccc(Cl)c2)CC1)c1ccc2c(c1)OCO2	-21.2%	·	7.0%	·	·	18.4%
COc1ccc(NC(=O)c2ccc(NC(=O)c3nc4nccc(C)n4n3)cc2)cc1	-1.2%	·	·	·	·	·
COc1cc(C2C(C#N)=C(N)N(N(C)C)C3=C2C(=O)CCC3)ccc1O (stereo unspecified)	1.9%	-0.6	0.7%[0.00184 µM]	-4.1	7.0%	59.4%
COc1cc2ccccc2cc1C(=O)Nc1nccs1	-12.2%	27.5*	149.1%	49.3*	-52.4%	78.1%
Oc1[nH]c2ccccc2c1N=Nc1nncc2ccccc12	-3.2%	34.9*	?	60.4*	-32.2%	3.5%
O=C(Nc1nnc(SCc2ccc(F)cc2)s1)c1cccnc1Cl	-3.8%	17.7*	42.7%	13.9	·	-13.3%
SMILES	SARS PLP yeast	Cycloheximide cs	Pf growth 48h	Shiga toxin inh	NS1 function inh	Pf growth 96h
COc1ccc(-n2ncc(C(C)NS(=O)(=O)c3cccs3)c2C)cc1 (stereo unspecified)	8.7%	14.6	?	2.0	1.7%	23.2%
Cc1cc2cc3c(cc2nc1SCc1ccccn1)OCCO3	2.1%	-0.8	-1.6%	-5.6	8.9%	?
CC(=O)Nc1ccc2nc(NC(=O)c3ccc([N+](=O)[O-])o3)sc2c1	4.4%	9.7	?	7.7	3.0%	?
COC(=O)[C@@H](NC(=O)N(C1CCCCC1)C1CCCCC1)C(C)C	1.0%	-1.4	-22.1%	-9.4	9.5%	1.65µM*
Cc1cccc(C(C)(C)C)c1OCCCCN1CCCC1	-2.4%	-5.3	·	-12.0	-4.8%	9.28µM*
O=C(CCc1nnc2ccc(NCc3ccco3)nn12)Nc1ccc(F)cc1F	2.2%	-7.8	-3.5%	5.9	-3.4%	?

Source: PubChem (National Center for Advancing Translational Sciences (NCATS))
